# Measured values reported in PubChem BioAssay (NCATS).
# Records with an inconclusive call do not appear. The source made the active and inactive calls. Calls come from the whole dose curve; as a rule, active = well fitted inhibition curve with a large enough effect; inconclusive = small, poorly fitted or top-dose-only effect; inactive = flat fitted curve, though single readings scatter.
# Test system: MCC-13
# Experiment: qHTS assay to identify novel small-molecules to repurpose for Merkel cell carcinoma treatment (AID 1296009); note: nearly all actives have a fitted effect of over 60% in size
# Conditions: MCC and control cell lines, CellTiter-Glo viability, 72 h; series mostly up to 46 µM; activity change, negative = cytotoxicity: at the top concentration
# How it was run: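 qHTS format: cells treated with library compounds in DMSO across 8 (NPC) or 11 (MIPE) concentrations. Readout after 72 hr at 37 degree celsius was CellTiter-Glo luminescence.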
# % is set by controls: 0 for no effect and ±100 for the full control effect.
row,SMILES,"activity change, negative = cytotoxicity"
1,Cc1cnc(NS(=O)(=O)c2ccc(N)cc2)nc1,0.191% (inactive)
2,CC1c2ccccc2CN1NC(=O)c1ccc(Cl)c(S(N)(=O)=O)c1 (stereo not drawn),15.5% (inactive)
3,CCC[C@H](N[C@@H](C)C(=O)N1[C@H](C(=O)O)C[C@@H]2CCCC[C@@H]21)C(=O)OCC,-9.19% (inactive)
4,N#CSCC(=O)O,-7.24% (inactive)
5,CC(C)(C)C1CCC(CC2=C(O)c3ccccc3C(=O)C2=O)CC1 (stereo not drawn),-7.96% (inactive)
6,CCOC(=O)N1CCC(Nc2ccc(Cl)cc2N)CC1,-21.7% (inactive)
7,O=C(NO)c1ccccc1,-7.07% [at 92.7 µM] (inactive)
8,Cc1cccc(N(C)C(=S)Oc2ccc3c(c2)CCC3)c1,0.204% (inactive)
9,Nc1nc2ccccc2n1Cc1ccc(F)cc1,-1.92% (inactive)
10,CC(C)(c1ccc(O)cc1)c1ccc(O)cc1,14.2% [at 92.7 µM] (inactive)
11,CC(=O)[C@H]1CC[C@H]2[C@@H]3C=CC4=CC(=O)CC[C@@]4(C)[C@@H]3CC[C@]12C,-16.1% (inactive)
12,O=C(OCCN1CCOCC1)c1cccnc1Nc1cccc(C(F)(F)F)c1,7.47% (inactive)
13,COC(=O)c1cc(Cl)ccc1NS(=O)(=O)C(F)(F)F,7.14% (inactive)
14,CC1CC(=O)NN=C1c1ccc(NCC(C)(C)NCC(O)COc2cc(Cl)ccc2C#N)cc1 (stereo not drawn),6.12% (inactive)
15,c1ccc(C(O[C@H]2CCCN(CCc3ccc4c(c3)OCO4)C2)c2ccccc2)cc1,12.5% (inactive)
16,O=C(CS(=O)Cc1ccco1)NC/C=C\COc1cc(CN2CCCCC2)ccn1 (stereo not drawn),-6.82% (inactive)
17,CCc1cc2cc(OC)c(OC)cc2c(Cc2ccccc2)n1,-0.573% (inactive)
18,CCCC(=O)O[C@]1(C(=O)CC)CC[C@H]2[C@@H]3CCC4=CC(=O)CC[C@]4(C)[C@H]3[C@@H](O)C[C@@]21C,-3.71% (inactive)
